High-throughput results from PubChem BioAssay.
Only some compounds are listed: those with a hit (about 10% of all), similar ones and a draw of the others.
HP1b binding inh – blocks HP1-beta chromodomain binding to methylated histone tails; P83916; AlphaScreen HP1-beta / biotin-H3K9me3 peptide binding; Potency, µM (doses to about 114 µM), hits mostly inhibitors; hit rate 0.56% among 390,000; also: nearly all actives have a fitted effect of over 70% in size
Target sequence (P83916 whole entry, looked up): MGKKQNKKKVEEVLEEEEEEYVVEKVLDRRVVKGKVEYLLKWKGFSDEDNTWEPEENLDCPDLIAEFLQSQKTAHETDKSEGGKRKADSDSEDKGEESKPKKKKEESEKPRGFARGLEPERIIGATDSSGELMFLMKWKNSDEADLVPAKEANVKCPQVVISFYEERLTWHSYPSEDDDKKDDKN
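Compound inhibition of the preformed complex between 50 nM HP1-beta and 50 nM biotinylated H3K9me3 peptide was read by AlphaScreen. Buffer was PBS pH 7.4 with 0.01% Tween-20. Incubations ran 30 min at room temperature, with 10 ug/mL donor/acceptor beads.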
G9a block – G9a (human) methyltransferase inhibition | G9a H3K9 monomethylation, AlphaScreen, 2 h | hit rate 8.8% among 350,000 | Potency, µM (titrated, usually from 102 µM), actives largely listed as inhibitors | Q96KQ7; also: nearly all actives have a fitted effect of over 75% in size
Target sequence (Q96KQ7 913-1193 limits assumed): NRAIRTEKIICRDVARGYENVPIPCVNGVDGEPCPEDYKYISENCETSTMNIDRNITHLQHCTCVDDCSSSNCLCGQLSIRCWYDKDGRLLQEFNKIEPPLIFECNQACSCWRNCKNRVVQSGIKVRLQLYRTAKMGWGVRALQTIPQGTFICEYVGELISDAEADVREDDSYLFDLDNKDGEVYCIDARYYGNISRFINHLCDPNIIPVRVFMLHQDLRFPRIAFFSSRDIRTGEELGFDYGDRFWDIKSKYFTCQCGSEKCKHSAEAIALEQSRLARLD
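Chemiluminescent proximity detection of H3K9 monomethylation, read after 10 min bead incubation in the dark. Reaction: 20 nM G9a, 500 nM biotin-H3K9 peptide, 20 uM SAM cofactor, 2 h, room temperature, following 15 min enzyme-compound preincubation.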
Six1-Eya2 inh – Six1/Eya2 interaction inhibition. Q15475+O00167. activity change, % (test concentration not listed). AlphaScreen GST-Six1/His-Eya2 binding, biochemical; active compounds read low. hit rate 0.56% among 360,000; in the data active = activity change below about -65%; inconclusive = mostly about -30% to -63%
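Compounds are tested against tagged Six1 and Eya2 proteins bridged by glutathione donor and nickel acceptor beads; after a one-hour incubation at 37 °C without light, AlphaScreen emission is recorded.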
JMJD2A Tudor – blocks the human JMJD2A Tudor domain; Potency, µM (series often up to 114 µM), usual class: inhibitors; O75164; hit rate 4.4% among 390,000; AID 504339; AlphaScreen JMJD2A-Tudor / H3K4me3 peptide binding; also: nearly all actives have a fitted effect of over 50% in size
CtBP-E1A inh – blocks the CtBP interaction with E1A; AlphaScreen GST-E1A/His-CtBP binding, 1536-well; active compounds read low; activity change, % (test concentration not listed); hit rate 0.49% among 340,000; in the data active = activity change below about -65%; inconclusive = mostly about -30% to -63%
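Homogeneous bead-based format: GST-tagged E1A captured on glutathione donor beads, His-tagged CtBP on nickel acceptor beads; compounds precede bead addition by 2 h at 37 °C.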
BAZ2B inh – inhibitors of human BAZ2B bromodomain | AlphaScreen BAZ2B-H3K14Ac peptide displacement | Q9UIF8 | AID 504333 | Potency, µM (doses to about 114 µM), most hits filed as inhibitors | hit rate 4.4% among 360,000; also: nearly all actives have a fitted effect of over 60% in size
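AlphaScreen luminescence quantifies BAZ2B engagement of H3K14Ac peptide; the protein and biotinylated peptide are both at 50 nM final, buffer PBS pH 7.4 with 0.01% Tween-20, all steps at room temperature.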
A number is an active result; – = inactive; ? = inconclusive; · = no result shown; [ ] = remark or other dose. Unless noted, calls follow the shape of the dose curve; as a rule, active = well fitted inhibition curve with a large enough effect; inconclusive = small, poorly fitted or top-dose-only effect; inactive = no such curve, though single readings can be large or run the other way.

SMILES | HP1b binding inh | G9a block | Six1-Eya2 inh | JMJD2A Tudor | CtBP-E1A inh | BAZ2B inh
Cc1ccc(C)c(NC(=O)CN(Cc2ccccc2)S(=O)(=O)c2ccc3nc(C)sc3c2)c1 | – | – | · | – | · | –
COC(=O)C(CCSC)NS(=O)(=O)c1ccccc1Br (centres undefined) | – | · | · | – | · | ·
Nc1nc(SCC(=O)Nc2cccc(Oc3ccccc3)c2)n[nH]1 | – | 15.8µM | – | – | · | –
Cc1ccsc1CN(C)CC(=O)Nc1ccc([N+](=O)[O-])cc1Cl | ? | 40µM | ? | – | ? | –
C#CC[N+]1(CC#Cc2ccccc2)CCCCC1 | – | – | – | – | – | –
CC(C)(C)OC(=O)N1CCN(Cc2ccc(F)c(B(O)O)c2)CC1 | – | · | – | – | – | ·
S=C(c1cn(CCOc2cccc3ccccc23)c2ccccc12)N1CCCC1 | – | ? | – | ? | – | –
CN(C)S(=O)(=O)c1cccc(NC(=S)N/N=C/c2cc(Br)ccc2O)c1 | – | · | -88 | 28µM | -94 | 18µM
Cc1csc(NC(=O)C2C3C=CC(O3)C2C(=O)O)n1 (centres undefined) | – | ? | – | 25.1µM | – | –
COC(=O)CSc1nnc(-c2ccc(S(=O)(=O)N3CCCC3)cc2)o1 | – | – | – | – | – | –
O=C(CCc1nnc(CCCCc2ccccc2)o1)NCCN1CCCCC1=O | – | ? | – | – | – | –
CC(=O)N1CCc2ccc(C(=O)CN3CCN(c4cccc(C)c4C)CC3)cc21 | · | ? | · | · | · | –
CCC(Sc1nc2cc(OC)c(OC)cc2c(=O)n1CCc1ccc(Cl)cc1)C(=O)NCCOC (centres undefined) | – | – | · | – | · | –
Cc1ccc(S(=O)(=O)NNc2c3ccccc3nc3ccc(Cl)cc23)cc1 | · | · | – | · | – | ·
COc1ccc(NS(=O)(=O)c2ccc3[nH]c4c(c3c2)CCCCC4)cc1 | ? | ? | · | 32µM | · | –
COc1ccc(Cc2cnc(N)nc2N)cc1OC | · | –[12.7 µM] | · | · | · | ·
COCCCN1CCc2[nH]c(=S)[nH]c(=O)c2C1 | – | 35µM | – | ? | – | –
CC(N=C1NS(=O)(=O)c2ccccc21)C(=O)Nc1ccc(F)cc1Cl (centres undefined) | – | –[12.7 µM] | – | – | · | –
CCc1ccccc1N1CC23C=CC(O2)C(C(=O)O)C3C1=O (centres undefined) | – | – | – | 22µM | – | –
COc1ccc(-n2c(CN3CCC(C(N)=O)CC3)nc3ccc([N+](=O)[O-])cc3c2=O)c(OC)c1 | – | 56µM | – | – | – | ?
COC(=O)C(CSCc1ccccc1)NC(=O)CSc1nc(C)cc(=O)[nH]1 (centres undefined) | – | – | – | 50µM | – | –
O=C(c1ccco1)N1CCN(Cc2nnc(-c3ccccc3F)o2)CC1 | – | 71µM | – | ? | – | –
COCCNC(=O)C1(C)CCCN(C(=O)c2ccc3snnc3c2)C1 (centres undefined) | · | · | – | · | – | ·
O=c1c(-c2ccc(F)cc2)nc2cnc(Nc3ccccc3)nc2n1C1CC1 | · | –[12.7 µM] | · | · | · | ·
COCCNc1cc(N2CCN(C3CCCCC3)CC2)c2noc3c2c1C(=O)c1ccccc1-3 | ? | ? | · | 50µM | · | ?
SMILES | HP1b binding inh | G9a block | Six1-Eya2 inh | JMJD2A Tudor | CtBP-E1A inh | BAZ2B inh
CCCCNC(=S)NC(=O)c1ccc([N+](=O)[O-])cc1 | – | · | – | ? | – | 50µM
CCOC(=O)c1c(N)sc(C(O)(C(F)(F)F)C(F)(F)F)c1-c1ccc(OC)cc1OC | – | 79.4µM | – | – | – | ?
Brc1ccc(CN2CCCCCC2)cc1 | ? | · | – | 28µM | – | ·
CC(C)C[C@@H](CNCC(=O)[C@H](Cc1c[nH]c2ccccc12)NC(=O)c1[nH]cnc1C(=O)N[C@@H](C)CN)NC(=O)c1nc[nH]c1C(=O)N[C@@H](CC(=O)O)C(=O)O | – | · | ? | 20µM | ? | ·
CCc1ccc(CNC(=O)CC2C(=O)NCCN2Cc2ccccc2F)nc1 (centres undefined) | – | 79µM | – | – | – | –
Cc1ccc(S(=O)(=O)Nc2nc(C)c(C(=O)Nc3ccccc3)s2)cc1 | – | ? | – | – | · | –
CCN(CC)C(=O)c1sc2nc(-c3cccs3)cc(-c3cccs3)c2c1N | – | 31.6µM | – | – | – | –
O=C(Nc1nc(-c2ccc(Cl)s2)cs1)c1ccco1 | – | 39.8µM | – | – | – | –
NCCCN(Cc1ccccc1)c1ccc(Br)cn1 | – | · | · | – | · | ·
COc1ccc(NC(=O)Cc2ccc(C)cc2)cc1S(=O)(=O)N1CCCCC1 | – | –[12.7 µM] | – | – | · | –
Cc1ccc(C(=O)NCCn2cc(SCC(=O)Nc3cc(C)on3)c3ccccc32)cc1 | – | – | – | – | – | –
O=C(O)CCN1C(=O)/C(=C/c2ccc(-c3nc4ccccc4s3)o2)SC1=S | ? | ? | ? | 6.31µM | – | 3.55µM
COc1ccc(C(=O)N2CCCCC2CCN2CCOCC2)cc1 (centres undefined) | – | – | · | – | · | –
COc1ccc(/C=N/NC(=O)c2cccnc2)cc1CN1CCCc2ccccc21 | 44.7µM | ? | – | 35.5µM | – | 39.8µM
Cc1cc(=O)oc2c3c(cc(OCC(=O)N4CCC[C@H]4C(=O)O)c12)OC(C)(C)CC3 | – | –[12.7 µM] | -71 | – | ? | –
O=[N+]([O-])c1ccc(N=Nc2c(O)[nH]c3ccc(F)cc23)cc1 | – | 39.8µM | – | ? | – | –
CC(Oc1ccccc1)C(=O)Nc1cccc(-c2nc3ccccc3[nH]2)c1 (centres undefined) | – | 50µM | – | – | – | –
Cc1c(Cl)ccc2sc(NC(=O)c3ccco3)nc12 | – | · | – | – | – | –
Cc1ccc(-c2nc(SCC(=O)N(C)C3CCS(=O)(=O)C3)[nH]c2-c2ccc(C)cc2)cc1 (centres undefined) | – | ? | – | ? | – | 50µM
COc1cc(OC)c(C(=O)Nc2ncn[nH]2)cc1OC | – | · | ? | 50µM | ? | ·
Cc1cccc(Cl)c1NC(=O)NCCCN1CCCCC1C (centres undefined) | · | · | – | · | – | ·
CN(C)CCCN(C(=O)CCc1ccccc1)c1nc2ccc(Br)cc2s1 | – | 79.4µM | – | – | – | ·
Nc1nnc2c(n1)CCCC2 | – | ? | – | 22µM | – | 50µM
CC(=O)Oc1ccc2occ(/C=N/c3cc(=O)[nH]c(=S)[nH]3)c(=O)c2c1 | – | 11µM | – | –[11.4 µM] | – | –
Cc1cc(C)c(C)c(S(=O)(=O)N[C@@H](C)C(=O)OCc2cc(=O)n3cc(Br)ccc3n2)c1C | – | ? | – | – | – | 50µM
SMILES | HP1b binding inh | G9a block | Six1-Eya2 inh | JMJD2A Tudor | CtBP-E1A inh | BAZ2B inh
Cc1ccc(S(=O)(=O)N2CCN(C(=O)Cc3ccc(S(=O)(=O)N4CCOCC4)s3)CC2)cc1 | – | 79µM | – | – | – | –
COc1ccccc1-c1nnc(Nc2nc3c(OC)cccc3s2)o1 | – | – | – | – | – | –
O=C(NCCc1ccc(Cl)cc1)c1ccc2c(c1)N(Cc1c(F)cccc1Cl)C(=O)CS2 | – | – | · | – | · | –
Cc1nn(C)c(C(=O)N/N=C/c2ccccc2)c1[N+](=O)[O-] | – | – | – | – | – | –
CC(C)CCC(CCN1CCOCC1)c1ccc2c(c1)OCO2 (centres undefined) | – | 45µM | – | 3.2µM | – | ?
O=C(O)C1CCCCC1C(=O)Nc1nc(-c2ccc(Cl)s2)cs1 (centres undefined) | – | 44.7µM | – | ? | – | 56.2µM
CC1(C)CC(NS(=O)(=O)OCC(Cl)(Cl)Cl)c2cc(C#N)ccc2O1 (centres undefined) | – | – | – | 31.6µM | – | –
Nc1nc(SCC(=O)Nc2ccc(Oc3ccccc3)cc2)n[nH]1 | – | – | – | – | – | –
